Laboratory results as given in PubChem BioAssay (NCATS).
Inconclusive results are not listed. Calls of active or inactive are those of the source. Unless noted, calls come from the whole dose curve; as a rule, active = well fitted curve in the direction sought with a large enough effect; inconclusive = small, poorly fitted or top-dose-only effect, or another doubt; inactive = no such curve, though single readings can be large; an effect the other way counts as inactive or inconclusive. Starred links: 1 amine or outer side, 2 acyl side, 3 side chain; linkers in the order of their positions; H or OH if unused. Positions of bridges follow the written chain, without caps; N, C: chain ends. Non-standard residues stand in square brackets, D forms with d. Residues, ends and D or L forms follow the SMILES beside them. ξ: configuration not given here. *: point of attachment. X3 = C[C@@H](Oc1ccc([C@H](N[*:1])C(=O)[*:2])cc1)[C@]1(/C=C\C(=O)[*:3])CO1; d(aIle) = CC[C@H](C)[C@@H](N)C(=O)O; X2 = CC(C)[C@@H](O)C(C)C(=O)*; ξNMeF = CNC(Cc1ccccc1)C(=O)O; ξT = CC(O)C(N)C(=O)O; ξS = NC(CO)C(=O)O

Legend:
[1] = test system: Zika virus NS2B-NS3 protease (linked construct); experiment: Primary screen NINDS Rhodamine qHTS for Zika virus inhibitors (AID 1347160); note: nearly all actives have a fitted effect of over 55% in size
Summary of the method: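 Kinetic fluorescence (Ex 480 nm, Em 540 nm) over 15 min with 1.5 microM Rhodamine110 peptide and 25 nM linked protease.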

[2] = UWB1.289 Cancer Cell Toxicity qHTS against the NCATS CANVASS Library (AID 1347347); note: nearly all actives have a fitted effect of over 60% in size
Summary of the method: (§1)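 Following a 4 h pre-incubation of 1000 seeded cells, compounds were pinned in an 11-pnt dilution series and left for 72 h; viability then came from CellTiter-Glo.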

[3] = OV-SAHO Cancer Cell Toxicity qHTS against the NCATS CANVASS Library (AID 1347348); note: nearly all actives have a fitted effect of over 55% in size
Summary of the method: as §1

[4] = Panc-1005 Cancer Cell Toxicity qHTS against the NCATS CANVASS Library (AID 1347349); note: nearly all actives have a fitted effect of over 60% in size
Summary of the method: as §1

[5] = UWB1.289-WTBRCA1 Cancer Cell Toxicity qHTS against the NCATS CANVASS Library (AID 1347354)
Summary of the method: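 Cells were seeded at 1000 per well and allowed to settle 4 hours at 37 degrees C before pin transfer of compounds as an 11-point series. Viability was read by CellTiter-Glo luminescence after 72 hours' exposure.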

[6] = qHTS for Antimalaria activity screened against the NCATS CANVASS Library (AID 1347380); note: nearly all actives have a fitted effect of over 40% in size
Summary of the method: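 P. falciparum Dd2-infected RBCs (2.5% hematocrit final, 0.3% parasitemia) in Albumax II RPMI were exposed to compounds in an 11-point qHTS series for 72 h at 37C under 5% O2/5% CO2, then lysed with SYBR Green.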

[7] = qHTS for inhibitors of ER calcium dysfunction: SERCaMP assay screened against the NCATS CANVASS Library (AID 1347393); note: nearly all actives have a fitted effect of over 40% in size
Summary of the method: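 Thapsigargin-induced ER calcium depletion drives GLuc-SERCaMP secretion from SH-SY5Y cells; compounds given 16 h beforehand were scored by lowered coelenterazine luminescence after 4 h challenge.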

[8] = OV-KATE Cancer Cell Toxicity qHTS against the NCATS CANVASS Library (AID 1347345)
Summary of the method: as §1

[9] = G06 Cancer Cell Toxicity qHTS against the NCATS CANVASS Library (AID 1347368); note: nearly all actives have a fitted effect of over 60% in size
Summary of the method: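 G06 dog glioma cells seeded at 500 cells/well were exposed to compounds (11-point qHTS series) for 72 hr at 37C, 5% CO2; viability read as ATP content by CellTiterGlo luminescence.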

[10] = MCF7 Cancer Cell Toxicity qHTS against the NCATS CANVASS Library (AID 1347369)
Summary of the method: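 MCF7, 500 cells/well; cpds 11-pt qHTS; 72 hr, 37C/5% CO2; CellTiterGlo ATP luminescence.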

[11] = target: Glucocorticoid receptor (Homo sapiens) (UniProt P04150); experiment: GR-GFP Redistribution (AID 450;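 active = compounds whose dose series gives a full or clear partial fitted curve of increased nuclear translocation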); settings: U2OS GR-GFP nuclear translocation, laser cytometry, 2 h

Measured: Potency
Potency is the fitted concentration of half-maximal effect.

Sequence of Glucocorticoid receptor (Homo sapiens) (P04150 whole entry, looked up): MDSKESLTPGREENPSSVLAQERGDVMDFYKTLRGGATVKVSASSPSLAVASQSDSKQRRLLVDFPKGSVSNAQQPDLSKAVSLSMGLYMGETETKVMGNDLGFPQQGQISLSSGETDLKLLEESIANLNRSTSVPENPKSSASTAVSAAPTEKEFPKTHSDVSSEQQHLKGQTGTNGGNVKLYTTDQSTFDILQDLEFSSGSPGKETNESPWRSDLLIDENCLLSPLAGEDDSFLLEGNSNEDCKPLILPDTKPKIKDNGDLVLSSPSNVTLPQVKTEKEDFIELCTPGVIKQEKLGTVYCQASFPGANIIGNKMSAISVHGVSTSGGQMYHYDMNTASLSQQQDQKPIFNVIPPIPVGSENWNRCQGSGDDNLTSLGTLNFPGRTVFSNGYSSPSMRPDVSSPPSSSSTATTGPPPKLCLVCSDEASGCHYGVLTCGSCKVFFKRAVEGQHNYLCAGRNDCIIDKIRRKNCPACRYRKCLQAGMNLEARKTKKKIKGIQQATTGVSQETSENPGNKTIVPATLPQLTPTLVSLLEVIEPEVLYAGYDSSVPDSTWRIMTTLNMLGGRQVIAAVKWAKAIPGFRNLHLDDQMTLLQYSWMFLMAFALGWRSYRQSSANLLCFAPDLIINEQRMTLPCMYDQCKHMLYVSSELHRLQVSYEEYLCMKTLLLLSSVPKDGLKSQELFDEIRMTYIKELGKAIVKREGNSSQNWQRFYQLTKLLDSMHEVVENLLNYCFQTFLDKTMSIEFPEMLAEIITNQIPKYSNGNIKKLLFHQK

C=C(C)[C@H]1C(=O)c2c3c(cc4c5c(n1c24)[C@@]1(C)[C@@H](CC[C@H]2[C@](C)(/C=C/C=C(\C)C(=O)O)[C@@H](O)CC[C@@]21C)C5)C1=CC(C)(C)OC(C)(C)[C@H]1[C@@H]3O
inactive: [7]
active: [1] 2.2 µM | [2] 11.8 µM | [3] 11.8 µM | [4] 8.41 µM | [5] 18.8 µM | [6] 7.47 µM

CCCC[C@@H]1CC[C@H]2CCCC(CCCO)N12 (stereo partly specified)
active: [6] 0.0106 µM
inactive: [8] | [3] | [4] | [5] | [9] | [10]

C=CC(C)(C)[C@@]12C[C@H]3C(=O)N/C(=C\c4cnc[nH]4)C(=O)N3[C@@H]1Nc1ccccc12
active: [7] 34.3 µM
not listed: [1] | [11]
inactive: all other assays above

C[C@]12CCC3[C@@H](CC[C@@H]4C[C@@H](O)CC[C@]34CO)[C@@]1(O)CC[C@@H]2C1=CC(=O)OC1 (stereo partly specified)
inactive: [6] | [7]
active: [2] 1.18 µM | [3] 2.36 µM | [9] 1.87 µM | [10] 1.17 µM

C/C=C1/CN2CC[C@]34C(=C(C(=O)OC)[C@H]1C[C@H]23)Nc1ccccc14
active: [7] 19.3 µM
inactive: [1] | [8] | [2] | [3] | [5] | [6]

C/C=C(\C)C(=O)O[C@@H]1[C@@H](O)[C@@H]2O[C@H]3[C@H](O[C@@H](CCCCC)CCCCCCC(=O)CCC(=O)OC[C@@H](O2)[C@H]1OC(=O)/C=C/c1ccccc1)O[C@H](C)[C@H](OC(C)=O)[C@@H]3O
inactive: [5]
active: [8] 0.188 µM | [2] 0.594 µM | [3] 0.0747 µM | [4] 0.0335 µM | [9] 0.0047 µM | [6] 0.0375 µM | [7] 0.086 µM

CCC(=O)N[C@@H](C[C@H](C)C(Cl)(Cl)Cl)C(=O)N1C(=O)C=C(OC)[C@@H]1C[C@H](C)C(Cl)Cl
active: [7] 27.2 µM
inactive: [8] | [4] | [5] | [9] | [10]

COC1C(O)C(C)OC(OC2C(Oc3cccc4c(O)c5c(=O)oc6ccc(C)c7c(=O)oc(c34)c5c67)OC(C)C(O)C2O)C1O (stereo unspecified)
inactive: [7]
active: [4] 16.8 µM | [9] 9.35 µM

C=CC(C)(C)[C@@]12C[C@H]3C(=O)N/C(=C/c4cnc[nH]4)C(=O)N3[C@@H]1Nc1ccccc12
active: [6] 0.298 µM
not listed: [1] | [7] | [11]
inactive: all other assays above

C/C=C1/CN2C3CC1C1=CCC(=O)N4c5ccccc5[C@@]3(C[C@@H]2C2=C[C@H]3C5CC6N(CC[C@@]67c6ccccc6N(C2=O)[C@@H]37)C/C5=C/C)[C@H]14 (stereo partly specified)
inactive: [8]
active: [1] 31.1 µM | [4] 14.9 µM | [9] 20.9 µM | [6] 1.33 µM

C[N+](C)(C)CCc1c[nH]c2ccccc12
not listed: [1] | [6] | [11]
inactive: all other assays above

COC1=C(C2=C(OC)C(=O)c3cc4c(c(O)c3C2=O)C(=O)O[C@H](C)C4)C(=O)c2c(cc3c(c2O)C(=O)O[C@H](C)C3)C1=O
active: [1] 3.3 µM
not listed: [2] | [4] | [11]
inactive: all other assays above

C1=C2CCCN[C@H]2C2CC1[C@H]1CCCCN1C2 (stereo partly specified)
not listed: [1] | [9] | [11]
inactive: all other assays above

CC[C@H]1CN2CCc3c([nH]c4cccc(OC)c34)[C@@H]2C[C@@H]1/C(=C\OC)C(=O)OC
inactive: [8] | [5] | [10] | [6]
active: [1] 24.7 µM | [7] 13.6 µM

CC(C)CC1C(=O)O[C@H](C(C)C)C(=O)N(C)C(CC(C)C)C(=O)O[C@@H](C(C)C)C(=O)N(C)C(CC(C)C)C(=O)O[C@H](C(C)C)C(=O)N(C)C(CC(C)C)C(=O)O[C@@H](C(C)C)C(=O)N1C (stereo partly specified)
inactive: [10]
active: [1] 4.4 µM | [3] 5.94 µM | [4] 6.68 µM | [6] 0.747 µM

CC[C@@H]1CN2CCC3(Nc4cccc(OC)c4C3=O)[C@@H]2C[C@@H]1/C(=C\OC)C(=O)OC (stereo partly specified)
active: [7] 12.2 µM
inactive: [1] | [8] | [4] | [5] | [9] | [10]

CC[C@@H]1CN2CCc3c([nH]c4cccc(OC)c34)[C@@H]2C[C@@H]1/C(=C\OC)C(=O)OC
inactive: [1]
active: [3] 14.9 µM | [9] 23.5 µM | [7] 8.6 µM

CCCC[C@@H](C)/C=C1/CN2CCC[C@H]2[C@@](C)(O)[C@@H]1O
not listed: [1] | [2] | [7] | [11]
inactive: all other assays above

CO[C@H]1C[C@H](O[C@H]2[C@@H](O)C[C@H](O[C@H]3CC[C@]4(C=O)[C@H]5CC[C@]6(C)C(C7=CC(=O)OC7)CC[C@]6(O)[C@@H]5CC[C@]4(O)C3)O[C@@H]2C)O[C@H](C)[C@H]1O[C@H]1C[C@@H](OC)[C@@H](O[C@@H]2O[C@H](CO)[C@@H](O)[C@H](O)[C@H]2O)[C@@H](C)O1 (stereo partly specified)
active: [1] 44 µM | [8] 0.265 µM | [9] 0.264 µM | [10] 0.166 µM
inactive: [3] | [7]

C/C(=C\[C@H](C)C(=O)C[C@H](O)CC1CC(=O)NC(=O)C1)[C@@H]1OC(=O)/C=C/CC/C=C/C=C/[C@@H]1C
active: [1] 44 µM | [2] 0.118 µM | [3] 0.118 µM | [4] 0.0668 µM | [9] 0.0526 µM | [6] 0.941 µM
inactive: [7]

C/C=C1/CN2CC[C@@]34c5ccccc5N(C)[C@@H]3[C@@H]2C[C@@H]1[C@H]4C(=O)OC
active: [7] 0.86 µM
inactive: [8] | [3] | [5] | [9] | [6]

CO[C@H]([C@@H](C)[C@H]1O[C@]1(C)C[C@H](C)/C=C/C=C(\C)[C@H]1O[C@@H](CC(=O)O)CC[C@@H]1C)[C@@H](C)O
active: [2] 0.0188 µM | [4] 0.0375 µM | [9] 0.0296 µM | [10] 0.0052 µM | [6] 0.0666 µM
inactive: [7]

CO[C@@H](/C=C/CC/C=C/C(=O)O)[C@@H](O)[C@H](C)/C=C(\C)[C@H](O)[C@H](C)C(=O)CCCC1CC(=O)NC(=O)C1
not listed: [1] | [6] | [11]
inactive: all other assays above

CO[C@H]1[C@H](O[C@H]2CC[C@]3(C=O)[C@H]4CC[C@]5(C)[C@@H](C6=CC(=O)OC6)CC[C@]5(O)[C@@H]4CC[C@]3(O)C2)O[C@H](C)[C@H](O)[C@@H]1OC
inactive: [6] | [7]
active: [9] 0.296 µM

c1ccc2nc3c(cc2c1)[nH]c1ccccc13
inactive: [8] | [2] | [5] | [10] | [6]

CC[C@H](C)[C@H]1NC(=O)[C@@H](NC(=O)C(C)[C@H](O)C(C)C)[C@@H](C)OC(=O)C2COC(=O)CNC(=O)/C=C\[C@]3(CO3)[C@@H](C)Oc3ccc(cc3)[C@H](NC1=O)C(=O)N(C)C(Cc1ccccc1)C(=O)NC(C(C)O)C(=O)N2 (stereo partly specified) (X2-T[d(aIle)][X3][ξNMeF][ξT][ξS]; ester 1-C; linker 3-6 via G)
inactive: [8] | [3] | [4] | [5] | [10] | [7]

C=C[C@]12C=CCN3CC[C@@]4(c5ccccc5NC(=O)[C@@H]4C1)[C@@H]32
inactive: [8] | [2] | [3] | [4] | [5] | [10]

C[C@]12CC(O)C3[C@@H](CCC4C[C@@H](O)CC[C@@]43CO)[C@@]1(O)CC[C@@H]2C1=CC(=O)OC1 (stereo partly specified)
active: [1] 44 µM | [2] 13.3 µM | [9] 13.2 µM
inactive: [6] | [7]

CCCCC1CC[C@H]2CCCC(CCC)N12 (stereo partly specified)
not listed: [2] | [11]
inactive: all other assays above

CN(C)[C@@H]1C(=O)C(C(N)=O)=C(O)[C@]2(O)C(=O)C3=C(O)c4c(O)cccc4[C@@](C)(O)[C@@H]3C[C@@H]12
inactive: [11] > 46 µM

C[C@]12CC(O)C3[C@@H](CC[C@@H]4C[C@@H](O)CC[C@]34CO)[C@@]1(O)CC[C@@H]2C1=CC(=O)OC1 (stereo partly specified)
active: [2] 4.2 µM | [9] 4.18 µM | [10] 5.23 µM
inactive: [6]

C=C[C@H]1CN2CCc3c([nH]c4cccc(OC)c34)[C@@H]2C[C@@H]1/C(=C\OC)C(=O)OC
active: [7] 17.2 µM
inactive: [1] | [8] | [4] | [5] | [10]

O[C@H]1C=C[C@@]23CCN(Cc4cc5c(cc42)OCO5)[C@@H]3C1
active: [2] 11.8 µM
inactive: [8] | [3] | [4] | [9] | [10] | [7]

CC[C@]12C=CCN3CC[C@]4(C(=C(C(=O)OC)C1)Nc1ccccc14)[C@@H]32
active: [6] 0.042 µM
inactive: [8] | [2] | [3] | [4] | [5] | [10]
